Tau fluor counter: Counterscreen qHTS for Inhibitors of Tau Fibril Formation, Fluorescence Polarization | Potency, µM (series often up to 57.7 µM) | hit rate 0.93% among 280,000 | tau K18 P301L Alexa594 fluorescence, heparin fibrillization; note: nearly all actives have a fitted effect of over 55% in size
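Human K18 P301L tau (15 uM unlabeled plus 0.24 uM Alexa 594-labeled, final) in 100 mM sodium acetate pH 7 was mixed with compound and 20 uM heparin and incubated 6 hr at 37 C.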
Tau FP inhib: qHTS for Inhibitors of Tau Fibril Formation, Fluorescence Polarization; Microtubule-associated protein tau (Homo sapiens), P10636; K18 P301L tau heparin fibrillization, Alexa594 FP, 6 h; Potency, µM (series often up to 57.7 µM), actives largely listed as inhibitors; hit rate 0.39% among 280,000; AID 1468, 2008; note: nearly all actives have a fitted effect of over 55% in size
Target sequence (P10636 561-689 P618L limits assumed): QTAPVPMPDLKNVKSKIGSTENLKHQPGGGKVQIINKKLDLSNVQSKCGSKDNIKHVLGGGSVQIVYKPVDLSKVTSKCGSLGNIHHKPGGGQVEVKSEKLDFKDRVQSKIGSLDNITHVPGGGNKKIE
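Recombinant K18 P301L […], labeled with Alexa 594 at 0.24 uM over 15 uM unlabeled; heparin inducer 20 uM final; 37 C, 6 hr; FP endpoint.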
Tau ThT inhib: qHTS for Inhibitors of Tau Fibril Formation, Thioflavin T Binding; Microtubule-associated protein tau (Homo sapiens), P10636; recombinant tau K18 P301L (four-repeat tau fragment), heparin-induced fibrillization, ThT fluorescence; Potency, µM (series often up to 57.4 µM), hits mostly inhibitors; hit rate 2.1% among 270,000; note: nearly all actives have a fitted effect of over 55% in size
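Aggregation was driven by heparin (20 uM final) acting on recombinant tau […] bearing P301L in 100 mM sodium acetate pH 7; fibrils were detected with Thioflavin T.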
RORgamma inh: qHTS for inhibitors of ROR gamma transcriptional activity; Nuclear receptor ROR-gamma (Mus musculus), P51450; Drosophila S2 Gal4-RORgamma UAS-luciferase reporter, 20 h; Potency, µM (highest dose often 53.6 µM), hits mostly inhibitors; hit rate 5.4% among 310,000; AID 2551, 2010; note: nearly all actives have a fitted effect of over 60% in size
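Stable Schneider cell line, Gal4 DNA-binding domain fused to ROR gamma, UAS-luciferase. Cmpd 1 hr RT → CuSO4 700 uM final → 20 hr RT → luciferase reagent 10 min → luminescence.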
VP16 counter: VP16 counterscreen qHTS for inhibitors of ROR gamma transcriptional activity; Drosophila S2 Gal4-VP16 UAS-luciferase, luminescence, 20 h; Potency, µM (series often up to 53.6 µM), most hits filed as inhibitors; hit rate 3.5% among 310,000;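 note: Gal4-VP16 expression switched on by copper sulfate through the metallothionein promoter; nearly all actives have a fitted effect of over 50% in size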
A number is an active result; 0 = inactive; ? = inconclusive; - = no result shown; [ ] = another dose, or the depositor's remark. Most compounds without a hit are left out; they make up all but 7.3% or so of the library. Calls come from the whole dose curve; as a rule, active = well fitted curve in the direction sought with a large enough effect; inconclusive = small, poorly fitted or top-dose-only effect, or another doubt; inactive = no such curve, though single readings can be large; an effect the other way counts as inactive or inconclusive.

SMILES | Tau fluor counter | Tau FP inhib | Tau ThT inhib | RORgamma inh | VP16 counter
Cn1ncc2c(NNC(=O)c3ccc(Cl)cc3Cl)ncnc21 | 0 | 0 | 0 | 6.31µM | 7.08µM
CC(=O)c1ccc(S(=O)(=O)Nc2ccc(-c3ccc(N4CCCCC4)nn3)cc2)cc1 | ? | 0 | ? | - | -
Brc1cccc(Cn2c(-c3cncs3)nc3ccccc32)c1 | 0 | ? | ? | 8.9µM | 8.9µM
COc1ccc(C(=O)Oc2cccc3cccnc23)cc1[N+](=O)[O-] | 0 | 0 | ? | 2.2µM | 3.2µM
Cc1ccc(C(C)C)c(OCc2ccc(C(=O)N/N=C/c3cccc(O)c3O)cc2)c1 | ? | 0 | ? | 1µM | 2.5µM
S=C(NCC1CCCO1)NC1CCCCC1 (centres undefined) | 0 | 0 | 0 | ? | ?
Cc1c2cnn(-c3ccccc3)c(=O)c2c(C)n1C(C)C(=O)Nc1ccccc1C(F)(F)F (centres undefined) | 0 | 0 | 0 | - | -
COc1ccc(/C=N/NC(=O)CCC(=O)Nc2ccc(F)cc2)c(OC)c1 | - | - | - | 0[1.91 µM] | 0
c1ccc(-c2cn3c(n2)CCC3)cc1 | 0 | 0 | 0 | 0 | 0
Cc1ccc(-n2nc(C(=O)NC(C)C)c(=O)n(C)c2=O)cc1 | 0 | 0 | 0 | - | -
Oc1cc2c(cc1CN1CCc3ccccc3C1)OCO2 | - | - | - | 0 | 0
CCC(=O)N1CCN(c2ccc(NC(=S)NC(=O)c3ccc(OC)c([N+](=O)[O-])c3)cc2)CC1 | ? | ? | 2.5µM | 7.1µM | 5µM
COc1ccc(-c2noc(CCCC(=O)O)n2)cc1 | 0 | 0 | 0 | 0.316µM | 0.355µM
COc1ccc(C)cc1NS(=O)(=O)c1ccc2c3c(cccc13)C(=O)N2 | 0 | 0 | 0 | - | -
O=C(O)CCc1nc(-c2ccccc2)no1 | 0 | 0 | 0 | 0 | 0
COc1ccc(C(=O)COc2ccc(F)cc2)c(O)c1 | 0 | 0 | ? | 0 | 0
CCc1cccc(NC(=O)Cn2nc3c4cc(F)ccc4n(Cc4cccc(C)c4)cc-3c2=O)c1 | 0 | 0 | ? | - | -
O=C(Oc1ccc(Cl)c2cccnc12)C12CC3CC(CC(C3)C1)C2 | 0 | 0 | 0 | 2.2µM | 3.2µM
CC(=O)c1cccc(NC(=O)COc2ccc3oc(=O)cc(C)c3c2)c1 | - | - | - | 0 | 0
CCN(CC)CCCNC(=O)c1cc(Nc2ccc(OC)cc2)nc2ccccc12 | - | - | - | 0 | 0
CCOC(=O)c1noc2ncn(CC(=O)Nc3ccccc3OC)c(=O)c12 | 0 | 0 | 0 | - | -
C/C(=N\NC(=O)c1ccc(Br)cc1)c1cccc(NC(=O)c2cccnc2)c1 | 0 | 0 | ? | 18µM | 0[10 µM]
CC(=O)N1CCN(S(=O)(=O)c2cccc(C(=O)Nc3nc4ccccc4[nH]3)c2)CC1 | 0 | 0 | 0 | ? | 0
COc1cccc(COc2cc3ccccc3nc2C)c1 | 0 | 0 | ? | 0 | 5µM
CC(=O)OC1CC(OC(C)=O)[C@]2(C)C(CC(O)[C@]3(C)C2CC[C@@]2(C)C(c4ccoc4)OC(=O)C4O[C@]432)C1(C)C (some centres undefined) | 0 | 0 | 0 | 0 | 0
SMILES | Tau fluor counter | Tau FP inhib | Tau ThT inhib | RORgamma inh | VP16 counter
Cc1ccccc1N=Cc1cccc(O)c1O | ? | ? | 7.9µM | 0 | 0
Cc1ccc(C)c(-c2cc(C(=O)NC3CC3)c3ccccc3n2)c1 | - | - | - | 0 | 0
O=C1c2cccc3cccc(c23)C(=O)N1CC1CCN(CC(O)COc2ccc3ccccc3c2)CC1 (centres undefined) | 16µM[quencher] | 0 | 13µM | 0 | 0
CC(=O)c1ccc(N2CCN(C(=S)Nc3ccc(Oc4ccccc4)cc3)CC2)cc1 | 0 | 0 | ? | 3.2µM | 4.5µM
COc1ccc(N2CC(NC(=O)c3ccc(S(=O)(=O)N4CCOCC4)cc3)CC2=O)cc1OC (centres undefined) | 0 | 0 | 0 | - | -
O=C(CCNc1cccc(F)c1)c1cccc([N+](=O)[O-])c1 | ? | 0 | ? | ? | 0
